The list is not random: actives were taken first. Their share in the collection is about 2.2%.
GalR3 antagonist: antagonists of human GalR3 | 360,000 tested, 0.44% active | inhibition, % at 3 µM | AID 651719 | HEK293 GalR3-CNG cAMP membrane potential fluorescence; galR3 body fused to GalR1 C-terminus | O60755;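 active means inhibition above the screen-wide average plus 3 SD, cut at about 13% in these data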;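 further: forskolin and galanin both at EC90 stimulate the cells; cAMP rise reported by CNG channel membrane potential dye signal; 0% = forskolin plus galanin with DMSO and 100% = forskolin alone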
Target sequence (O60755 1-299 limits assumed): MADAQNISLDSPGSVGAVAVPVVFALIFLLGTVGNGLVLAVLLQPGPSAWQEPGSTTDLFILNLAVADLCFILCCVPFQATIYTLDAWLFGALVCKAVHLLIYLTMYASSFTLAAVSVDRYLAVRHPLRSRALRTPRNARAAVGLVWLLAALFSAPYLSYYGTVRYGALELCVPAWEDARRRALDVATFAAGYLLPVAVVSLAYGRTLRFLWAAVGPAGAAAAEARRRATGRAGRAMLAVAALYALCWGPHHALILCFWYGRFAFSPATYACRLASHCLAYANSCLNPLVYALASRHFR
HIF activator: HIF pathway transcriptional activation; U2OS HRE-luciferase reporter, luminescence; normalized: DMSO 0%, desferrioxamine 100%; activation, % at 7.5 µM (by protocol); 300,000 tested, 0.32% active;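 active means mean activation of at least 10% of the iron chelator positive control signal, with at least half of replicates also reaching 10%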
FXN GAA850 act: increases GAA850 frataxin promoter reporter activity | HEK293 lucGAA850 FXN promoter luciferase reporter, 24 h; percent of 10 µM SAHA response | 360,000 tested, 0.56% active | AID 540364 | activation, % at 6 µM;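 active means activation above the average of all compounds screened plus 3 SD, cutoff fixed separately per campaign, cut at about 7.5% in these data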;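 further: 0% = DMSO wells and 100% = 10 µM SAHA wells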
Hsp70 activator: transcriptional activators of Hsp70; HeLa Hsp70 promoter luciferase reporter, luminescence; scaled: vehicle 0, proteasome-inhibitor control 100%; 200,000 tested, 0.04% active; activation, % at 10 µM;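 active means activation above the mean across all tested compounds plus 3 SD, cutoff set per campaign, cut at about 5.5% in these data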;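 further: 100% = MG132 at 30 µM as the positive control and 0% = DMSO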
SMARCA2 act: increases SMARCA2 function in MMTV reporter cells; MG213 cells, MMTV-luciferase reporter, dexamethasone, overnight; activation, % at 9.1 µM; 370,000 tested, 1% active; in the data active means activation above about 7.8%;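 further: 0% = vehicle wells and 100% = reference activator wells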
* hit, by the source's call; · = not tested or not shown; + = active, no number.

SMILES	GalR3 antagonist	HIF activator	FXN GAA850 act	Hsp70 activator	SMARCA2 act
COC(=O)c1c(C)[nH]c(/C=N/Nc2ccccc2)c1C	-1	3	2	·	15*
Nc1ccccc1SC(CC(=O)c1ccccc1)c1cccc([N+](=O)[O-])c1 (stereo not given)	-6	·	11*	·	1
CC(C)CNc1cccc2c1S(=O)(=O)N(Cc1cccc(F)c1)[C@@H](C)[C@H](c1ccccc1)O2	-7	·	·	·	-3
O=C1N=c2ccccc2=C1c1sc(=S)n(NC(=O)c2ccccc2)c1O	5	0	2	·	0
C/C(=C\C(=O)OCC(=O)NCc1ccccc1)C(=O)OCC(=O)NCc1ccccc1	-2	441*	2	0	-2
O=C(CN1CCc2onc(-c3cccc(-n4cc(CO)nn4)c3)c2C1=O)N1CCOCC1	·	·	·	·	-1
CCc1cccc(CC)c1NC(=O)C(NS(=O)(=O)c1cccs1)c1ccccc1 (stereo not given)	-3	0	-1	0	-5
COc1cc(/C=N\NC(=O)CNC(=O)C2COc3ccccc3O2)ccc1O (stereo not given)	0	-1	2	0	-2
C/C(=N\NC(=O)c1c(C)nc2ccccn12)c1ccc(O)cc1O	-8	13*	-4	·	1
Cc1cccc(OCC(O)Cn2c(=N)n(CCN3CCCCC3)c3ccccc32)c1 (stereo not given)	-10	0	-4	0	7.8*
CN(C)c1ccc(-c2nn3c(-c4ccco4)nnc3s2)cc1	·	·	·	·	4
CCNC(=O)C(C)Oc1ccc(Cl)cc1Cl (stereo not given)	-3	0	0	-1	-3
COc1ccccc1N(CC(=O)N/N=C/c1c(O)ccc2ccccc12)S(C)(=O)=O	-3	11*	-5	0	-4
Cn1c(=O)c2[nH]c(SCC(=O)NCCc3cccc(F)c3)nc2n(C)c1=O	·	·	·	·	-3
C/C=C/c1ccc(OCC(=O)OCc2csc(Nc3ccc(C)cc3)n2)c(OC)c1	-1	1	3	0	2
O=C(Nc1ncccc1O)c1ccc(NS(=O)(=O)c2ccc3[nH]c(=O)[nH]c3c2)cc1	-5	·	1	·	-1
CC(C)C[C@H]1COc2cccc(F)c2S(=O)(=O)N1Cc1cn(Cc2ccc(C(F)(F)F)cc2)nn1	·	·	·	·	-3
COC(=O)C1=CC(=O)C=C(OC)[C@@]12Oc1cc(C)cc(OC)c1C2=O	·	·	·	·	-13
CC(C)CNC(=O)OCc1cn(Cc2cc(F)cc(F)c2)nn1	·	·	·	·	-3
O=C(NN=Cc1ccccc1C(F)(F)F)c1cc(-c2ccc(Cl)cc2)n[nH]1	·	·	·	·	-5
COc1ccc2c(c1)CCCN2C(=O)C1CCCN(S(=O)(=O)c2cccs2)C1 (stereo not given)	·	·	·	·	1
CCC/C(=N/NC(=O)c1cccc(Cl)c1)c1ccccc1	-2	10*	3	0	2
O=C(N/N=C/c1cc(Br)ccc1O)c1cccc(N2CCCC2=O)c1	-4	42*	-4	0	-3
CN(C)CCN(C(=O)c1ccc(S(=O)(=O)N(C)c2ccccc2)cc1)c1nc2ccc(Cl)cc2s1	-6	2	2	·	14*
COc1ccccc1-c1coc2c(CN3CCC(C)CC3)c(O)ccc2c1=O	-11	-56	3	·	-1
SMILES	GalR3 antagonist	HIF activator	FXN GAA850 act	Hsp70 activator	SMARCA2 act
COc1ccc(S(=O)(=O)N2Cc3ccccc3CC2C(=O)Nc2nccs2)cc1OC (stereo not given)	-8	1	3	0	5
CCc1nc2ccc(C(=O)Nc3ccc(OC)c(OC)c3)cn2c1N(CCC(C)C)CCN(C)C	-6	·	-4	·	-5
C#CCN1CC(N(C)CCOC(=O)c2ccc(OC)c(OC)c2)CS1(=O)=O (stereo not given)	·	·	·	·	-6
O=C(O)c1cccc(N2CCCC2=O)c1	-7	47*	0	0	3
Nc1nc(-c2ccccn2)nc(N)c1Cc1ccc(Cl)cc1Cl	-3	15*	0	1	-6
CCn1ccc(C(=O)NCc2ccc3c(c2)OCO3)n1	-1	-1	2	·	-2
Cc1ccc(Cl)c(OCC(=O)NCc2ccco2)c1	-4	1	2	0	0
CCCc1cc(=O)oc2cc(OC(C)C(=O)NCCCn3ccnc3)ccc12 (stereo not given)	0	1	-1	·	7.9*
O=C1Nc2ccc(Cl)cc2/C1=C/C1CC=CCC1 (stereo not given)	-10	394*	5	0	-4
Cc1ccc(OCCCCN2CCC(C)CC2)c(Br)c1	-12	-1	-3	0	-3
Cc1ccc(Cn2cc(COC(=O)Nc3ccc(F)cc3)nn2)cc1	·	·	·	·	0
Cc1c(C(=O)N2CCCCC2)c(S(=O)(=O)NCCc2ccc(Cl)cc2)c(C)n1C	-1	14*	2	·	-1
COc1ccc(S(=O)(=O)N2CCC(c3cc(-c4cccc5ccccc45)n[nH]3)CC2)cc1	-5	11*	-1	0	-3
COc1ccc(N=C2C(=O)N3CCCc4cccc2c43)cc1	2	392*	-2	0	-2
O=C(CSc1nc2sc3c(c2c(=O)n1-c1ccc(Cl)cc1)CCCC3)c1ccccc1Cl	·	·	·	·	-3
Nc1ncnc(N)c1NC(=O)c1ccccc1	-7	·	·	·	-6
CSc1ccc(/C=N/Nc2ccc(Cl)c(C(=O)O)c2)cc1	-3	174*	5	0	7.9*
C[C@@H](NC(=O)c1ccc(C#Cc2cccc(F)c2)cn1)C(C)(C)O	·	·	·	·	1
O=C(O)c1ccccc1/C=N/NC(=O)C1CCCC1	-5	0	3	·	7.9*
COc1cccc(C(=O)N[C@H](C(=O)N2CCC[C@H]2C(=O)NCc2ccccc2)C2CCCCC2)c1	-1	·	·	·	-4
O=C(CCl)Nc1ccc(C(=O)NCC2COc3ccccc3O2)cc1 (stereo not given)	·	·	·	·	-14
Cc1cc(NC(=O)c2ccccc2)n(-c2nc3ccccc3[nH]2)n1	-4	24*	2	0	-1
Cn1cccc1C(=O)NC(=O)COC(=O)c1cc(S(=O)(=O)N2CCCCC2)ccc1Cl	-4	46*	4	0	-1
CCCCOCCCNC(=O)C[C@@H]1C[C@]2(C(=O)OCC)CCC3=C2N(CCC3)C1=O	·	·	·	·	-1
Cc1ccc(-c2cc(C(=O)N3CCCCCC3)no2)cc1	-4	12*	4	·	2
CN(c1cccc(Cl)c1)S(=O)(=O)c1cccc(C(=O)Nc2nc3ccccc3[nH]2)c1	-8	+	2	-1	-2
Cc1nnsc1C(=O)NC1CCCc2c1cnn2-c1ccccc1F (stereo not given)	3	0	-3	·	-5
O=C1CN(c2ccccc2)C(=O)N1	-2	48*	-1	·	-4
O=C(CSc1nnc(NC(=O)c2ccccc2Cl)s1)Nc1ccc2c(c1)oc1ccccc12	0	1	·	0	11*
